The results in this text go back to PMC8769072, “Proteome‐scale mapping of binding sites in the unstructured regions of the human proteome” (Molecular Systems Biology, 2022).

Chain of YAP1 169-207, P46937 (P46937 169-207): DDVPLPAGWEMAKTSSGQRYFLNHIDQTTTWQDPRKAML
Chain of YES1 90-152, P07947 (P07947 90-152): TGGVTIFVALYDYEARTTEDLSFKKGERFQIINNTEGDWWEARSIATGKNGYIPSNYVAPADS

B1: KLF5, Q13887 (peptide)
chain: PPPSYAATIASKLAIH
B1: the “selected by phage display” value with YAP1 169-207, P46937 was “confidence 3 (active)”.

B2: FNDC3B, Q53EP0 (peptide)
chain: AYPPSYPSAMSPTHHL
For the molecule B2, the “selected by phage display” value with YAP1 169-207, P46937 is “confidence 2 (active)”.

B3: ARID2, Q68CP9 (peptide)
chain: IAPPQYVTTSASNIVS
Regarding B3, in the assay with YAP1 169-207, P46937, the “selected by phage display” value is “confidence 4 (active)”.

B4: TRERF1, Q96PN7 (peptide)
chain: LQEQQQQQMHLQPPSY
B4: in the assay with YAP1 169-207, P46937, the “selected by phage display” value is “confidence 2 (active)”.

B5: KIF26A, Q9ULI4 (peptide)
chain: RPLPSPAPPPPQLLEA
Consider B5, for which the “selected by phage display” value with YES1 90-152, P07947 was “confidence 2 (active)”.

B6: CSRNP1, Q96S65 (peptide)
chain: QALPDYSLGPHYTSQK
With B6, in the assay with YAP1 169-207, P46937, the “selected by phage display” value is “confidence 2 (active)”.

B7: USP10, Q14694 (peptide)
chain: TPRSSVELPPYSGTVL
For the molecule B7, the “selected by phage display” value in the assay with YAP1 169-207, P46937 is “confidence 2 (active)”.

B8: ARHGAP5, Q13017 (peptide)
chain: EAPPPYSPIGDDVQLL
Consider B8, for which, in the assay with YAP1 169-207, P46937, the “selected by phage display” value is “confidence 3 (active)”.

B9: EPPK1, P58107 (peptide)
chain: MSGHTLPPLPVPGTNS
For B9, in the assay with YES1 90-152, P07947, the “selected by phage display” value is “confidence 3 (active)”.

B10: RSPH6A, Q9H0K4 (peptide)
chain: MGDLPPYPERPAQQPP
In the case of B10, in the assay with YAP1 169-207, P46937, the “selected by phage display” value is “confidence 2 (active)”.

B11: ANK3, Q12955 (peptide)
chain: ESLPSYLESSRVNTPV
As to B11, the “selected by phage display” value with YAP1 169-207, P46937 was “confidence 4 (active)”.

B12: SOBP, A7XYQ1 (peptide)
chain: LLPPPPPGAPLPSLPF
For B12, the “selected by phage display” value with YES1 90-152, P07947 was “confidence 2 (active)”.

B13: CUEDC1, Q9NWM3 (peptide)
chain: SPPAYHMHVFDRPYPL
Take B13: the “selected by phage display” value with YAP1 169-207, P46937 was “confidence 3 (active)”.

B14: FOXJ3, Q9UPW0 (peptide)
chain: MPPPGYPHIPQALSTP
Take B14: in the assay with YAP1 169-207, P46937, the “selected by phage display” value is “confidence 4 (active)”.

B15: BSN, Q9UPA5 (peptide)
chain: VKRTLPSPPPEEAHLP
For the molecule B15, the “selected by phage display” value in the assay with YES1 90-152, P07947 is “confidence 3 (active)”.

B16: KNL1, Q8NG31 (peptide)
chain: SPSQYINEENLPVYPD
B16: in the assay with YAP1 169-207, P46937, the “selected by phage display” value was “confidence 2 (active)”.

B17: SMARCC1, Q92922 (peptide)
chain: HQQPPPYPLMHHQMPP
Regarding B17, in the assay with YAP1 169-207, P46937, the “selected by phage display” value is “confidence 3 (active)”.

B18: LDLRAD3, Q86YD5 (peptide)
chain: ASEVGSPPSYSEALLD
As for B18, the “selected by phage display” value with YAP1 169-207, P46937 was “confidence 3 (active)”.

B19: RPL13AP3, Q6NVV1 (peptide)
chain: SLDALKVFDGIPPPYD
Regarding B19, the “selected by phage display” value in the assay with YAP1 169-207, P46937 was “confidence 2 (active)”.

B20: PEAR1, Q5VY43 (peptide)
chain: SSENPYATIRDLPSLP
For the molecule B20, the “selected by phage display” value with YES1 90-152, P07947 is “confidence 4 (active)”.

B21: MED12L, Q86YW9 (peptide)
chain: SPQLPQYPGLQQAQTM
For the molecule B21, the “selected by phage display” value with YAP1 169-207, P46937 was “confidence 3 (active)”.

B22: FOXI1, Q12951 (peptide)
chain: PTMTPPPYLPGPNASP
With B22, in the assay with YAP1 169-207, P46937, the “selected by phage display” value is “confidence 4 (active)”.

B23: SLC39A5, Q6ZMH5 (peptide)
chain: DMLPALLRPPEPLPTP
Turning to B23, the “selected by phage display” value with YES1 90-152, P07947 was “confidence 2 (active)”.

B24: MYO1E, Q12965 (peptide)
chain: APPPPGYHQNGVIRNQ
As for B24, the “selected by phage display” value in the assay with YAP1 169-207, P46937 is “confidence 3 (active)”.

B25: LPIN2, Q92539 (peptide)
chain: EYEKLPAYLATSPIPT
Take B25: the “selected by phage display” value with YAP1 169-207, P46937 was “confidence 3 (active)”.

B26: CBL, P22681 (peptide)
chain: DKPLPVPPTLRDLPPP
As to B26, the “selected by phage display” value with YES1 90-152, P07947 was “confidence 4 (active)”.

B27: VWA5B2, Q8N398 (peptide)
chain: HSSRELPSRPDGVLHV
Regarding B27, in the assay with YES1 90-152, P07947, the “selected by phage display” value was “confidence 3 (active)”.

B28: PIKFYVE, Q9Y2I7 (peptide)
chain: GSPMVPSYETSVSPQA
Consider B28, for which, in the assay with YAP1 169-207, P46937, the “selected by phage display” value was “confidence 2 (active)”.

B29: TFAP2E, Q6VUC0 (peptide)
chain: AEFQPPYFPPPYPQPP
Consider B29, for which the “selected by phage display” value in the assay with YAP1 169-207, P46937 is “confidence 2 (active)”.

B30: RNF223, E7ERA6 (peptide)
chain: NLRALPLPPRPPATST
In the case of B30, the “selected by phage display” value with YES1 90-152, P07947 was “confidence 3 (active)”.

B31: VPS54, Q9P1Q0 (peptide)
chain: VDPSKHIRPVPSLPDV
As to B31, the “selected by phage display” value with YES1 90-152, P07947 is “confidence 2 (active)”.
